Assay outcomes from PubChem.
Bead autofluor: counter-screen for toxin protease inhibitors: compound fluorescence | compound autofluorescence counterscreen, microsphere flow cytometry; active compounds read high | fluorescence intensity (test concentration not listed) | 360,000 tested, 3.1% active; in the data active = fluorescence intensity above about 16000; inconclusive = no clear call, values can overlap the other calls
Anthrax LF inh2: inhibitors of Bacillus anthracis lethal factor protease | AID 588501 | multiplex microsphere protease cleavage assay, LF | 360,000 tested, 0.12% active | inhibition, % at 10 µM; note: plate controls were buffer without enzyme for full effect and enzyme alone for no effect
Target sequence (P15917 whole entry, looked up): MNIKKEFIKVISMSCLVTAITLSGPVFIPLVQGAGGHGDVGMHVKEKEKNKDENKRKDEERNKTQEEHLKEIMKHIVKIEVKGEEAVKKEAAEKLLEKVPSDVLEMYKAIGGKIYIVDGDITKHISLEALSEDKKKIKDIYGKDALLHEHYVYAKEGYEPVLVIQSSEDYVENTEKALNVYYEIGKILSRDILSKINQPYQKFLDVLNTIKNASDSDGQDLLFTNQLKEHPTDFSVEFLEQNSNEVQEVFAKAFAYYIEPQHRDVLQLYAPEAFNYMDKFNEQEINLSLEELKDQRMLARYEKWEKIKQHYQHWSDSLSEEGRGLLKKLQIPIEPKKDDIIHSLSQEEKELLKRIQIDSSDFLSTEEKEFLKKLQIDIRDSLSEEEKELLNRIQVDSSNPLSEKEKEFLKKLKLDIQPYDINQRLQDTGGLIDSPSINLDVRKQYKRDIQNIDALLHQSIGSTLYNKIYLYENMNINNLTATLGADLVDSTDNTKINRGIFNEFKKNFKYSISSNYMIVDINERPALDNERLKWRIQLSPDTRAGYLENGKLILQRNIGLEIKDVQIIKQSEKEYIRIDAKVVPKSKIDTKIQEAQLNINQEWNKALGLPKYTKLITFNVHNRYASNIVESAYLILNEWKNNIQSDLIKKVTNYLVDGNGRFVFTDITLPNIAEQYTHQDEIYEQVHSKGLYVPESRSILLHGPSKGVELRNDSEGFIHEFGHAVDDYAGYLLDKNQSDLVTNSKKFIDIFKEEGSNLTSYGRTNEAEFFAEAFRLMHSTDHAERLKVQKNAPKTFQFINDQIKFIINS
BJeLR lethal: kills HRASV12-expressing BJeLR cells; BJeLR (HRASV12) viability, CellTiter-Glo ATP luminescence, 48 h; inhibition, % (no concentration beside the values); 300,000 tested, 0.17% active; in the data active = inhibition above about 50%; inconclusive = no clear call, values can overlap the other calls
BH1578 lux ind: inducers of Vibrio cholerae quorum light production without autoinducers. activation, % at 18.7 µM. V. cholerae BH1578 lux reporter, luminescence, 6 h. 350,000 tested, 0.16% active; in the data active = activation mostly above about 9.7%, no sharp cut-off; inconclusive = no clear call, values can overlap the other calls; inactive = mostly below about 3.7%
BoNT-F LC inh: BoNT F light chain protease inhibition. Multiplex microsphere protease cleavage assay, flow cytometry. inhibition, % at 10 µM. 360,000 tested, 0.22% active. AID 588497; in the data active = inhibition above about 35%, passing the limit was not always enough; inconclusive = no clear call, values can overlap the other calls; note: plate controls were buffer without enzyme for full effect and enzyme alone for no effect
BoNT-A LC inh2: inhibitors of Botulinum neurotoxin A light chain protease | multiplex microsphere protease substrate cleavage, flow cytometry | inhibition, % at 10 µM | 360,000 tested, 0.17% active; note: plate controls were buffer without enzyme for full effect and enzyme alone for no effect
* hit, by the source's call; i = inactive; ? = inconclusive; nt = no result shown. Most compounds without a hit are left out; they make up all but 3.7% or so of the library. Cut-off read from the data, not from the text of the source, unless noted: active = inhibition above about 30%; inconclusive = no clear call, values can overlap the other calls; inactive = below that.

SMILES	Bead autofluor	Anthrax LF inh2	BJeLR lethal	BH1578 lux ind	BoNT-F LC inh	BoNT-A LC inh2
CCCCn1c(O)c(C(CC)=NCc2cccnc2)c(=O)[nH]c1=O	22114*	0.4	5.6	-2.0	0.6	0.5
COc1cc(OC)c(N(C)S(=O)(=O)c2cccc(C(=O)OCC(=O)N(C)Cc3ccccc3)c2)cc1Cl	3964	2.1	nt	-0.4	4.3	0.4
COc1ccc(CCN2CC(C(=O)NCCc3ncccc3C)CCC2=O)cc1 (stereo not drawn)	2982	-0.8	nt	0.9	0.4	-0.2
O=C(Cc1cccc2c(=O)cc(-c3ccccc3)oc12)OCCN1CCOCC1	4472	-3.0	nt	nt	5.6	-0.4
O=C(c1ccccc1)N1CCN(C2c3cccc4cccc(c34)C2NS(=O)(=O)c2ccccc2)CC1 (stereo not drawn)	23933*	-2.5	1.5	i	-5.7	-2.7
CN1CCCCC1(C)C(=O)NCc1cc(Cl)ccc1F (stereo not drawn)	3897	-1.6	nt	-0.2	2.8	-0.1
C[C@@H](C(=O)NCc1ccccc1)N1C(=O)C2CC=CCC2C1=O (stereo partly drawn)	2054	-0.8	-14.8	25.0*	-1.9	-0.5
O=S(=O)(Nc1nc2ccccc2nc1Cl)c1ccc(Cl)cc1	8294	1.4	4.7	-0.7	-3.1	0.2
COc1ccc(C(=O)NC(=S)Nc2ccc(Cl)c(C(=O)O)c2)cc1	5384	0.1	6.0	i	-7.3	-0.1
O=C(CSc1nnc(-c2ccccc2)n1CC1CCCO1)N1CCCC1 (stereo not drawn)	3369	3.5	-1.2	-0.4	-1.2	-0.1
O=C1c2ccccc2C(=O)N1Cc1nc(-c2ccccc2)no1	21600*	-1.1	7.3	-0.9	-5.3	-3.5
C[C@H]1CN([C@@H](C)CO)C(=O)CCCn2nncc2CO[C@H]1CN(C)S(=O)(=O)c1ccc2ccccc2c1	2864	-0.6	nt	-0.4	-4.4	0.1
COc1ccc(OC)c(C2C3CN(C(C)C)CC=C3C(C#N)=C(N)C2(C#N)C#N)c1 (stereo not drawn)	5415	-1.4	3.0	-0.3	5.9	0.2
CCOC(=O)c1[nH]c2ccc(OC)cc2c1NC(=O)c1nonc1C	4476	-7.7	-7.7	-0.6	-4.7	-0.2
Cc1cc(Oc2nnnn2-c2ccccc2)ccc1Cl	19957*	-2.4	11.4	-3.5	0.9	?
Cc1nn(-c2ccccc2)nc1C(=O)Nc1cccc(C(=O)NC2CC2)c1	4085	0.7	nt	0.5	-0.4	0.0
COc1ccc(-c2nnc3ccc(SC)nn23)cc1	17068*	-3.7	-4.5	-0.5	12.4	10.0
CCCC(=O)Nc1c2c(nn1-c1ccc(OC)cc1)CS(=O)(=O)C2	19921*	-2.0	-2.0	-0.2	1.2	0.1
COc1ccccc1C(CNC(=O)c1ccc(OCc2c(C)noc2C)cc1)N1CCCC1 (stereo not drawn)	15575	-3.4	nt	-2.5	-3.7	-6.1
CC1(C)CC(=O)C(C2(O)C(=O)N(Cc3ccccc3)c3ccccc32)CO1 (stereo not drawn)	22533*	-1.0	-3.7	-5.8	-1.1	?
COc1ccccc1C1c2ccc3ccccc3c2Oc2ncn(CCN(C)C)c(=N)c21 (stereo not drawn)	4009	-2.9	12.9	-2.0	34.0	3.0
CCOCCNC(=O)c1ccccc1C(=O)NCCOCC	17947*	-1.1	2.2	i	-5.2	-3.8
COc1cccc(-c2csc(N3CCN(C(=O)Nc4ccccc4OC)CC3)n2)c1	21006*	-5.4	-2.0	-0.5	-6.6	?
CN1CCN(C(=O)C(=O)c2cn(CC(=O)N3CCCCCC3)c3ccccc23)CC1	4647	35.8*	nt	-0.4	11.8	10.4
CC(=O)Nc1ccc(NC(=O)C2CCN(S(=O)(=O)c3ccc4c(c3)OCCO4)CC2)cc1	3767	-5.4	nt	0.6	-2.4	0.2
SMILES	Bead autofluor	Anthrax LF inh2	BJeLR lethal	BH1578 lux ind	BoNT-F LC inh	BoNT-A LC inh2
CC(C)(C)c1cc(NCCCn2ccnc2)n2ncc(-c3ccc(Cl)cc3)c2n1	25531*	-5.0	-7.1	-0.9	-9.8	?
O=c1cc(-c2ccccc2)c2c([nH]1)CCCC2	19679*	-8.5	5.1	15.1	6.6	5.4
CC(C)Oc1cccc(C(=O)NC(=S)Nc2ccc(Cl)c(C(=O)O)c2)c1	23433*	-2.0	-9.8	i	0.6	-0.7
Cc1oc(-c2ccccc2Cl)nc1CSCC(=O)N1CCCC1	22629*	1.3	20.3	-1.4	3.7	0.9
CC1Oc2ccccc2N(CC(=O)c2ccccc2)C1=O (stereo not drawn)	11434	0.3	-8.7	-0.4	-2.2	0.6
Cc1ccccc1CN(c1ccc(C(N)=O)cc1)S(C)(=O)=O	16249*	2.6	6.2	-1.8	-1.7	-0.1
